Results reported in ChEMBL document CHEMBL3988442, “University of Dundee, Small-Polar-MMV Screening Library” (2021).
In all, about 48,000 compounds went through this assay and about 13,000 (27%) showed an effect of 50% or more. The list shows a part of the results.

System: Wolbachia pipientis
Test: Anti-Wolbachia Cell-Based Screen
Format: functional
Design: scale not given: in the data most compounds retested in dose-response had high values
Conditions: 5 µM

Structure (SMILES)	Percent Effect
CCC(Nc1nccc(C2CCCC2)n1)c1ccncc1 (centres undefined)	-45.04%
O=C(NS(=O)(=O)Cc1cc(-c2ccccc2)no1)C1CCOCC1	-7.495%
Cc1ccoc1C(=O)N1C[C@H]2CCC[C@@]2(COCc2ccncc2)C1.O=C(O)C(F)(F)F	6.221%
CC(C)NC(=O)[C@@H]1CN(C)C[C@]12COc1ccc(F)cc1C2=O	126.3%
COC(=O)N1CCCC(C(=O)NCCc2c[nH]c3cc(C)ccc23)C1 (centres undefined)	127.8%
CC(=O)NC(C(=O)N(C)Cc1nnc2n1CCC2)C(C)C (centres undefined)	2.941%
COc1ccc(Cc2ncc3c(n2)CN(C(=O)C(C)(C)OC)C3)cc1	70.44%
Cn1cc(CN2CCC3(CCCN(C(=O)c4cnccn4)C3)C2)cn1 (centres undefined)	7.413%
O=C(NC[C@@H]1C[C@@H]2CN(C(=O)CO)C[C@H]2O1)c1ccsc1	119.3%
Cc1ccc(-c2cc(CNCCn3cc(C)cn3)on2)cc1	-23.87%
CNc1nc(C2CCCCN2C(=O)C(C)(C)OC)nc2c1CN(C)CC2 (centres undefined)	100.3%
CN(Cc1cccnc1)Cc1cn2c(n1)CN(C1CCOCC1)CC2	108.1%
c1cncc(OCc2nc(C3CC3)nn2-c2ccc3c(c2)OCCO3)c1	1.227%
CC(C(=O)Nc1cccc(C(F)(F)F)c1)N(C)CCN1CCOCC1 (centres undefined)	-13.73%
CC(C)(C)C(=O)N1C[C@@H]2COC[C@]2(c2nnc(C3CC3)o2)C1	1.473%
O=C(Cc1c[nH]c(=O)[nH]c1=O)N1CCCCC1CCc1ccccc1 (centres undefined)	-18.96%
O=C(NCc1cccnc1)[C@@H]1C[C@@H]2CCN(c3ncc(F)cn3)C[C@@H]2O1.O=C(O)C(F)(F)F.O=C(O)C(F)(F)F	11.34%
NC(=O)C1(CCCc2ccccn2)CCCN(Cc2ncc[nH]2)C1 (centres undefined)	141.6%
COCCN1CCCC(CN(C)c2nc3c(s2)c(C)nn3C)C1 (centres undefined)	-14.47%
Cc1ccc(C(=O)N(C)CC(=O)Nc2cccc(C)n2)cn1	-9.643%
Cc1cc(C(=O)N2CCc3ncnc(-c4cnn(C)c4)c3CC2)c(C)o1	88.25%
CCN(C)CC(=O)N1CCc2nc(NC)nc(C(=O)N3CCCC3)c2C1	92.7%
Fc1ccccc1Cc1noc(CN2CCC(N3CCSCC3)CC2)n1	5.463%
O=C(Nc1cnccn1)[C@@H]1CC[C@@H]2[C@@H](CCN2Cc2nccs2)O1.O=C(O)C(F)(F)F	114.9%
COc1cccc(N2CCC(CNC(=O)NCc3ccco3)C2)c1 (centres undefined)	2.217%

Structure (SMILES)	Percent Effect
O=C(c1ccc[nH]1)N1CCOC2(COCCN(c3cncnc3)C2)C1 (centres undefined)	-9.951%
CC(C)c1cc(NCC(O)c2ccncc2)n2nccc2n1 (centres undefined)	-8.35%
Cc1ccc(C(=O)Nc2cc(C(C)C)n[nH]2)cn1	-1.048%
CC(=O)N1CCC(n2ccc(-c3cnc(NCC(C)C)nc3)n2)CC1	75.49%
CC(=O)c1ccc(-n2ccc3nc(N4CCCC4)ncc3c2=O)cc1	-1.476%
Cc1cccc(CN2CCS(=O)(=O)[C@@H]3CCN(C(=O)C4CC4)CC[C@@H]32)n1.O=C(O)C(F)(F)F	4.108%
Cc1csc(NC(=O)c2cccnc2N2CCOCC2)n1	-18.32%
CCC(O)Cn1nc(CCSC)nc1-c1ccc2[nH]ccc2c1 (centres undefined)	4.032%
CC(C)CN1CCS(=O)(=O)[C@@H]2CCN(S(=O)(=O)c3ccccc3)CC[C@@H]21.O=C(O)C(F)(F)F	-6.866%
CNCC(=O)N[C@H]1CN(c2nc(C)c3c(n2)CCCC3)C[C@@H]1C1CC1	-22.84%
CN(C)CCOCC1CN(Cc2ccsc2)Cc2nnn(C)c21.O=C(O)C(F)(F)F.O=C(O)C(F)(F)F (centres undefined)	121.1%
CN(Cc1ccc(Cl)s1)C(=O)Nc1ccc(N(C)C)nc1	10.16%
O=C1CC2(CCN(CCCF)CC2)CN1Cc1cc(F)cc(F)c1	93.67%
Cc1cccc(N2CCN(CCC(=O)NCc3ccc(C)s3)CC2)c1	3.46%
Cc1cc(F)ccc1N1CCCC(NS(=O)(=O)CCCF)C1=O (centres undefined)	-6.348%
CC(C)NC(=O)NC[C@@]1(COc2cnccn2)C[C@@H](O)[C@@H](O)C1.Cl	-2.608%
CC(c1ccccn1)N(C)Cc1cccc(C(=O)Nc2nccn2C)c1 (centres undefined)	66.38%
CCC(C)NC(=O)CS(=O)(=O)Cc1nc(-c2cccs2)no1 (centres undefined)	8.727%
O=C(Nc1ccc2c(c1)OCCO2)N1CCCN(Cc2cccs2)CC1	-12.77%
Cc1nc(NC(=O)NC2CC(=O)N(C)C2)nn1C (centres undefined)	3.668%
CCc1ccc(O)c(C(=O)N2CCN(CC(=O)N(C)C)CC2)c1	4.973%
Cc1c(Cl)c(CN2CCCC2Cn2cncn2)nc2ccccc12 (centres undefined)	0.2475%
CN(C)C[C@H]1OC[C@@H]2CCN(C(=O)c3ccco3)C[C@@H]21.O=C(O)C(F)(F)F	5.332%
O=C(CCc1ccc(OC(F)(F)F)cc1)N1CCCS1(=O)=O	14.48%
